The record followed here is PubChem BioAssay AID722 (NMMLSC, 2007).

Among all 1,300 compounds or so, about 40 (3%) were called active. The full list was thinned out, with actives kept by preference. Unmarked numbers belong to inactive results. No stated cut-off is given here; in the data, active means inhibition above about 30%; inactive means the rest.

By inhibition is commonly meant the relative decrease from the control value, in per cent.

For this experiment, the target named is fMet-Leu-Phe receptor (Homo sapiens) (UniProt P21462). Nature of the experiment: human FPR1 ligand displacement screen – cell-based, flow cytometry, SAR analysis, primary screen (AID 722). The settings on record: FPR-expressing cells, fluorescent ligand binding inhibition, stronger effect = higher value, concentration not given here. (In flow cytometry, cells or beads pass a laser one at a time.)
Sequence of fMet-Leu-Phe receptor (Homo sapiens) (P21462 whole entry, looked up): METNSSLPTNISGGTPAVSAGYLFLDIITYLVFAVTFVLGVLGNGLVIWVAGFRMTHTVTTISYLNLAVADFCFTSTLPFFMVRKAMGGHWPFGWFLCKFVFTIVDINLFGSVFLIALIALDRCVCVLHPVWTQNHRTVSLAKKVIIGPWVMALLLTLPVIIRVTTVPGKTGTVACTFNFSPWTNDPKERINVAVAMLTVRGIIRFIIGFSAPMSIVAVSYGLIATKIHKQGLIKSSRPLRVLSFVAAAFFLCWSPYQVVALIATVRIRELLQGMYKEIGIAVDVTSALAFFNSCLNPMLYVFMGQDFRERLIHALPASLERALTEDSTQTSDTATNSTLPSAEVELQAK
Take `CCCC(=O)N1CCc2cc(OC)c(OC)cc2C1COc1ccc(OC)cc1` (configuration not stated): the inhibition was -2.3%.
With `COc1ccc(C2C(C(=O)c3cccs3)=C(O)C(=O)N2CCCn2ccnc2)c(OC)c1` (configuration not stated), the inhibition is 1.7%.
With `COc1ccc(OC)c(C2/C(=C(\O)c3ccccc3)C(=O)C(=O)N2c2nc3ccccc3s2)c1` (configuration not stated), the inhibition is -1.7%.
As for `Cc1onc(-c2ccccc2Cl)c1C(=O)Oc1cccc(F)c1`, the inhibition is 3.6%.
On to `O=C1CSC(c2ccc(Br)cc2)N1c1cccc(Cl)c1` (configuration not stated), for which the inhibition was 2.7%.
On to `COc1ccc(C2C(C(=O)c3cccs3)=C(O)C(=O)N2Cc2cccnc2)cc1` (configuration not stated), for which the inhibition was -9.5%.
Consider `COc1cc(C2C(C(=O)c3cc4ccccc4o3)=C(O)C(=O)N2CCCN(C)C)cc(OC)c1OC` (configuration not stated), for which the inhibition was 14.6%.
As for `CCc1c(C)nc2c(-c3ccc(OC)cc3)c(C)[nH]n2c1=O`, the inhibition is 12.9%.
With `Cc1cc(N2C(=O)CSC2c2ccccc2F)ccc1Br` (configuration not stated), the inhibition is 0.4%.
`O=C1C(=O)N(CCCN2CCOCC2)C(c2cccnc2)/C1=C(\O)c1ccccc1` (configuration not stated): the inhibition was -3.2%.
For the compound `COCCCN1C(=O)C(=O)/C(=C(/O)c2ccc(C)cc2)C1c1ccc(C(C)C)cc1` (configuration not stated), the inhibition was 2.7%.
Turning to `CC(=O)C1=C(O)C(=O)N(Cc2ccco2)C1c1ccc(Br)cc1` (configuration not stated), the inhibition was -1.5%.
With `CC(C)CN1C(=O)c2ccccc2C(C(=O)N2CCCC2)C1c1cccs1` (configuration not stated), the inhibition was 4.5%.
Turning to `O=C(Oc1ccc2c(=O)c(-c3ccccc3Cl)c(C(F)(F)F)oc2c1)c1cccs1`, the inhibition is 70% (active).
Take `O=C(C1=C(O)C(=O)N(CCCn2ccnc2)C1c1cccc(Br)c1)c1ccco1` (configuration not stated): the inhibition was 0.3%.
Consider `Cc1ccc(/C(O)=C2\C(=O)C(=O)NC2c2ccc(F)cc2)cc1` (configuration not stated), for which the inhibition is 10%.
`CCSC1=C(C#N)C(c2ccc3c(c2)OCO3)CC(=O)N1` (configuration not stated): the inhibition is -2.1%.
Take `Cc1cccc(C2CC(=O)NC3=C2C(=O)CC(c2cccs2)C3)c1` (configuration not stated): the inhibition is 33.7% (active).
Consider `COc1ccc(C2SCC(=O)N2c2ccc(Br)cc2)cc1` (configuration not stated), for which the inhibition is 1.9%.
As for `CC(=O)C1=C(O)C(=O)N(CCN2CCOCC2)C1c1ccc([N+](=O)[O-])cc1` (configuration not stated), the inhibition is 5.7%.
For `CCCN(C(=O)c1cccc(NC(=O)[C@H]2[C@@H]3C[C@@H]4[C@H]2C(=O)O[C@@H]4C3)c1)c1ccccc1F`, the inhibition was -2.9%.
The result for `COCCCN1C(=O)C(=O)/C(=C(/O)c2ccc(C)cc2)C1c1cc(OC)ccc1OC` (configuration not stated) reads 0.2%; that for `COc1ccc(C2C(C(=O)c3cccs3)=C(O)C(=O)N2CCN2CCOCC2)cc1` (configuration not stated), 9.7%.
For `O=C(C1=C(O)C(=O)N(CCc2ccccc2)C1c1ccc([N+](=O)[O-])cc1)c1cccs1` (configuration not stated), the inhibition is -7.4%.
The result for `O=C(O)COc1ccc(N2C(=O)C(=O)/C(=C(\O)c3ccccc3)C2c2cccc(F)c2)cc1` (configuration not stated) reads -6.1%.
As for `CCCCCCOc1cccc(N2C(=O)C(=O)/C(=C(\O)c3ccccc3)C2c2ccc(C(C)C)cc2)c1` (configuration not stated), the inhibition is -11.9%.
In the case of `COc1cc(C2C(C(=O)c3cc4ccccc4o3)=C(O)C(=O)N2CCN(C)C)ccc1O` (configuration not stated), the inhibition is 88.7% (active).
Turning to `CCOC(=O)c1cc2ccccc2n1CC(=O)c1ccccc1`, the inhibition is -0.2%.
For `Cc1nc2c(C(=O)N3CCCCC3)c[nH]n2c(=O)c1Cc1ccccc1F`, the inhibition is -4.3%.
In the case of `CCOC(=O)c1c(NC(=O)c2cccc(Br)c2)sc(C)c1C`, the inhibition is -4.3%.
As for `COc1ccc(C2/C(=C(/O)c3ccccc3)C(=O)C(=O)N2c2ccc(C)c(Br)c2)c(OC)c1` (configuration not stated), the inhibition is -1.6%.
Turning to `COc1ccc(C2/C(=C(/O)c3ccccc3)C(=O)C(=O)N2Cc2ccccc2)c(OC)c1` (configuration not stated), the inhibition is -11%.
